In the supplement of paper PMC10849652:
The full data set covers some 7,900 targets. This sample favours those with a hit. About 0.6% of all pairs of compound and target were hits. Unmarked numbers belong to inactive results.

How the values were obtained:
Assay in all cases: log2 fold change, soluble protein after heating vs DMSO (PISA); higher = thermal stabilisation; K562 cells, 10 uM, 30 min; active = over 0.2 and 3.5 SD of the protein, either way, in both replicates (recomputed)
[1] = compound: CN1CCN(CCOc2cc(OC3CCOCC3)c3c(Nc4c(Cl)ccc5c4OCO5)ncnc3c2)CC1 [saracatinib]
Procedure, shortened: (§1)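 K562 cells at 2×10^6 cells/mL were given 10 μM compound for 30 min. Aliquots then went through 3 min of heating across 48°C-58°C, were pooled, and were extracted in PBS with 0.5% NP-40 at 4°C, and the supernatant after 21,000xg for 90 min was quantified by TMTpro 16plex LC-MS/MS with channel sums equalised. Thermal stability relative to control samples, from duplicates, is given as log2 fold change.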

[2] = compound: CN1CC[C@H](c2c(O)cc(O)c3c(=O)cc(-c4ccccc4Cl)oc23)[C@H](O)C1 [alvocidib]
Procedure, shortened: as §1

[3] = compound: CN1CCc2c(c3ccccc3n2Cc2ccc(C(=O)NO)cc2)C1 [Tubastatin A]
Procedure, shortened: as §1

[4] = compound: CNC(=O)C1=CC=CC=C1NC2=NC(=NC=C2Cl)NC3=C(C=C(C=C3)N4CCOCC4)OC
Procedure, shortened: as §1

[5] = compound: CNC(=O)c1ccc(Nc2ncc(C(F)(F)F)c(NCc3nccnc3N(C)S(C)(=O)=O)n2)cc1 [defactinib]
Procedure, shortened: as §1

[6] = compound: CNCc1ccc(-c2[nH]c3cc(F)cc4c3c2CCNC4=O)cc1 [rucaparib]
Procedure, shortened: as §1

[7] = compound: CNc1nc(-c2ccc3c(N)n[nH]c3c2)cc(N2C[C@@H](C(=O)NC3CCCCC3)CC[C@H]2C)n1
Procedure, shortened: as §1

[8] = compound: COC(=O)N[C@@H](C)CNc1nccc(-c2cn(C(C)C)nc2-c2cc(Cl)cc(NS(C)(=O)=O)c2F)n1 [encorafenib]
Procedure, shortened: as §1

[9] = compound: COC(=O)[C@H](CCSC)NC(=O)C1=C(C=C(C=C1)NC[C@H](CS)N)C2=CC=CC=C2
Procedure, shortened: as §1

[10] = compound: CO[C@H]1C[C@@H]2CC[C@@H](C)[C@@](O)(O2)C(=O)C(=O)N2CCCC[C@H]2C(=O)O[C@H]([C@H](C)C[C@@H]2CC[C@H](n3cnnn3)[C@H](OC)C2)CC(=O)[C@H](C)/C=C(\C)[C@@H](O)[C@@H](OC)C(=O)[C@H](C)C[C@H](C)/C=C/C=C/C=C/1C [zotarolimus]
Procedure, shortened: as §1

[11] = compound: COc1cc(C(=O)O)ccc1NC(=O)[C@@H]1N[C@@H](CC(C)(C)C)[C@](C#N)(c2ccc(Cl)cc2F)[C@H]1c1cccc(Cl)c1F [idasanutlin]
Procedure, shortened: as §1

[12] = compound: COc1cc(Nc2ncc3c(n2)-c2ccc(Cl)cc2C(c2c(F)cccc2OC)=NC3)ccc1C(=O)O [alisertib]
Procedure, shortened: as §1

[13] = compound: COc1cc2nc(-c3cc(F)ccc3O)nc(N[C@@H]3CNC[C@H]3C(C)(C)O)c2cc1OC
Procedure, shortened: as §1

[14] = compound: COc1cc2ncnc(Nc3ccc(F)c(Cl)c3)c2cc1OCCCN1CCOCC1 [gefitinib]
Procedure, shortened: as §1

[15] = compound: COc1cccc2cc(-c3nc([C@H]4CC[C@H](C(=O)O)CC4)n4ncnc(N)c34)[nH]c12
Procedure, shortened: as §1

[16] = compound: CS(=O)(=O)CCNCc1ccc(-c2ccc3ncnc(Nc4ccc(OCc5cccc(F)c5)c(Cl)c4)c3c2)o1 [lapatinib]
Procedure, shortened: as §1

[17] = compound: CS(=O)(=O)N1CCN(Cc2cc3nc(-c4cccc5[nH]ncc45)nc(N4CCOCC4)c3s2)CC1 [pictilisib]
Procedure, shortened: as §1

[18] = compound: CN1CCN(c2nc(C3=C(c4c[nH]c5ccccc45)C(=O)NC3=O)c3ccccc3n2)CC1 [sotrastaurin]
Procedure, shortened: as §1

[19] = compound: COC1=CC=C(C=C1)CN2C=CC3=C2C=C(C=C3)C(=O)NO
Procedure, shortened: as §1

[20] = compound: CON(C)C(=O)N1N=C(c2cc(F)ccc2F)S[C@@]1(CCCN)c1ccccc1 [filanesib]
Procedure, shortened: as §1

UniProt O14893, sequence (O14893 whole entry, looked up): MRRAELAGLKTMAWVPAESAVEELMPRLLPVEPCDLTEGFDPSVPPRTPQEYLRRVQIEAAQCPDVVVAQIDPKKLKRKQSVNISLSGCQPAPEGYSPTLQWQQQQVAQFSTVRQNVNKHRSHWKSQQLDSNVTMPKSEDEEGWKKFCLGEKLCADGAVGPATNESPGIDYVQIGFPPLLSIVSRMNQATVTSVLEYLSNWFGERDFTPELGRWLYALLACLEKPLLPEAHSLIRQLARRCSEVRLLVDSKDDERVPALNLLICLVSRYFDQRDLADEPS
UniProt Q969S8, sequence (Q969S8 whole entry, looked up): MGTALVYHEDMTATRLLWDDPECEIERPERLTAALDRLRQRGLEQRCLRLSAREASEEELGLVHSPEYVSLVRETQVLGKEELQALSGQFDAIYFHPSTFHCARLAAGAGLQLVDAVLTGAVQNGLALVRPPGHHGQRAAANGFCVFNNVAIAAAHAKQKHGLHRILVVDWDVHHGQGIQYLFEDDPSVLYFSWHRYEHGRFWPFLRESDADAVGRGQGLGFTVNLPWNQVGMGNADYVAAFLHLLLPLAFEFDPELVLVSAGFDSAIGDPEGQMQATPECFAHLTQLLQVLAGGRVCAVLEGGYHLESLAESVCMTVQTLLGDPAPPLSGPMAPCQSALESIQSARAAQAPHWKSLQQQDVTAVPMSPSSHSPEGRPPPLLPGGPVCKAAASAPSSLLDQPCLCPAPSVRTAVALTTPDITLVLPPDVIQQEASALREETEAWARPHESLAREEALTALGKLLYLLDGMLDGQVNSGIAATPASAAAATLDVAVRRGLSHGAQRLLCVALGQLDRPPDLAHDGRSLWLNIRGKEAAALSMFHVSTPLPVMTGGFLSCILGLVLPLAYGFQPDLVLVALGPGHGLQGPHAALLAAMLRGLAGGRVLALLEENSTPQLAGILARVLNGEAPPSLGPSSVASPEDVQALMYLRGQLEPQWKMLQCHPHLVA
UniProt Q96SL8, sequence (Q96SL8 whole entry, looked up): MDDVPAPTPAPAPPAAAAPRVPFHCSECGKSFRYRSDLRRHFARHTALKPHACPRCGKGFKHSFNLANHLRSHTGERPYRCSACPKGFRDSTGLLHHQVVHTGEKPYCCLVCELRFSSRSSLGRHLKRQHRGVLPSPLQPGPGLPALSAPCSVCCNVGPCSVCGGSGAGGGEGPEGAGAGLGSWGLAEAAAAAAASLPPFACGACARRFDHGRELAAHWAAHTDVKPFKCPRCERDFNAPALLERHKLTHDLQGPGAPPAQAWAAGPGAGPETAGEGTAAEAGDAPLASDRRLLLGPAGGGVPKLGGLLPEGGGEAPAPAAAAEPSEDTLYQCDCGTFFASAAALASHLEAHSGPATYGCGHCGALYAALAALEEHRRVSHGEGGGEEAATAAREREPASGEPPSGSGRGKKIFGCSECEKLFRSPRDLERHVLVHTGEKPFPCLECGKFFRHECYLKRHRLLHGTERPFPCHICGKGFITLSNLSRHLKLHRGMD
UniProt Q4ZG55, sequence (Q4ZG55 whole entry, looked up): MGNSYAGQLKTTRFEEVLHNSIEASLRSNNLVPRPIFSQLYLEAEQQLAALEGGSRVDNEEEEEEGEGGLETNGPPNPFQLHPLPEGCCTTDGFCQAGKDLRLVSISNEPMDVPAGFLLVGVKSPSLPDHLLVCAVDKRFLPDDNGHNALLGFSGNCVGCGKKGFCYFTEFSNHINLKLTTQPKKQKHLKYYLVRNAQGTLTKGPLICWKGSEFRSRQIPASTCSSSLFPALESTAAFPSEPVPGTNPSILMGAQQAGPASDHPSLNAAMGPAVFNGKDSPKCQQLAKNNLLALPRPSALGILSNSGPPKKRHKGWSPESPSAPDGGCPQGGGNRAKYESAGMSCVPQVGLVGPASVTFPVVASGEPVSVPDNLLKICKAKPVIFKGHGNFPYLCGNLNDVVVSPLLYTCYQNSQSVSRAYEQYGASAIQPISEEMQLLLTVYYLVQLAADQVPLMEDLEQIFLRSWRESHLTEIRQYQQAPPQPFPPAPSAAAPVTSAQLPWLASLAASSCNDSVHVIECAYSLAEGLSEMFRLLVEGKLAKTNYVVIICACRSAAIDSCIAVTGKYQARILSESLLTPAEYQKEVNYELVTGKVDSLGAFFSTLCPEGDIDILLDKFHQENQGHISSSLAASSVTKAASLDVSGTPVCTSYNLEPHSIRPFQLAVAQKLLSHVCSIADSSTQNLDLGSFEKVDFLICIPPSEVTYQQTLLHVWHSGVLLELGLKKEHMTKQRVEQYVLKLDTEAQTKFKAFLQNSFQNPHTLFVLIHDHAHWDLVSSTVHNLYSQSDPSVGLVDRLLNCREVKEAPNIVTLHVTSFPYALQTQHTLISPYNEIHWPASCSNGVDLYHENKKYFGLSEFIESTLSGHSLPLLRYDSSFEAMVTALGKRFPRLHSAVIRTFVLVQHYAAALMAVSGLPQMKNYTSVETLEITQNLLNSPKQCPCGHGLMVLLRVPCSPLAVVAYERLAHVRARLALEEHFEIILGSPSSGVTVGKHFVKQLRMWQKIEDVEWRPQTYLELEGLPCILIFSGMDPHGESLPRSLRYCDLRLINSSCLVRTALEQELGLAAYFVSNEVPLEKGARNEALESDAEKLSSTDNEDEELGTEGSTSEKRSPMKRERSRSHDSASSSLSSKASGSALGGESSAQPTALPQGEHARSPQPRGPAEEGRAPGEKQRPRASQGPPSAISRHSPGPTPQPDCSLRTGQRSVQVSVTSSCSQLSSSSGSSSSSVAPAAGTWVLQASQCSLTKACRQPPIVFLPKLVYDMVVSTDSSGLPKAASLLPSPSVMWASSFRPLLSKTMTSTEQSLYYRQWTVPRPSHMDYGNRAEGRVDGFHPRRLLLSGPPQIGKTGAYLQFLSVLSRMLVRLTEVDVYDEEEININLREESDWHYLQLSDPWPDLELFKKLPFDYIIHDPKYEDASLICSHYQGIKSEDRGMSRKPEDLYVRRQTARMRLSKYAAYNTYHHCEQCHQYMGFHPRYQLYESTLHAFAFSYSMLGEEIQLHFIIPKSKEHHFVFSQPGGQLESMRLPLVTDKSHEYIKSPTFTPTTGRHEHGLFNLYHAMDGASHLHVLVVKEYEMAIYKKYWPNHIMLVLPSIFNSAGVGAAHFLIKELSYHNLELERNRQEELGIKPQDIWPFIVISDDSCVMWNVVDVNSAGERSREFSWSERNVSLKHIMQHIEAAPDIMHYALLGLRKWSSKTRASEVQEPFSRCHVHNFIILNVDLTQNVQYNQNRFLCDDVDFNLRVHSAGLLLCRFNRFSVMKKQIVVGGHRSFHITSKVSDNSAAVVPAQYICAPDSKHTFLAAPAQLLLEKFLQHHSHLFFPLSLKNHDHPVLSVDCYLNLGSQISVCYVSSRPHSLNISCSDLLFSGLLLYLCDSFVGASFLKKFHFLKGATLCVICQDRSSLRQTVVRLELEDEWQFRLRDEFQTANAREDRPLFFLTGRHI
UniProt Q04446, sequence (Q04446 whole entry, looked up): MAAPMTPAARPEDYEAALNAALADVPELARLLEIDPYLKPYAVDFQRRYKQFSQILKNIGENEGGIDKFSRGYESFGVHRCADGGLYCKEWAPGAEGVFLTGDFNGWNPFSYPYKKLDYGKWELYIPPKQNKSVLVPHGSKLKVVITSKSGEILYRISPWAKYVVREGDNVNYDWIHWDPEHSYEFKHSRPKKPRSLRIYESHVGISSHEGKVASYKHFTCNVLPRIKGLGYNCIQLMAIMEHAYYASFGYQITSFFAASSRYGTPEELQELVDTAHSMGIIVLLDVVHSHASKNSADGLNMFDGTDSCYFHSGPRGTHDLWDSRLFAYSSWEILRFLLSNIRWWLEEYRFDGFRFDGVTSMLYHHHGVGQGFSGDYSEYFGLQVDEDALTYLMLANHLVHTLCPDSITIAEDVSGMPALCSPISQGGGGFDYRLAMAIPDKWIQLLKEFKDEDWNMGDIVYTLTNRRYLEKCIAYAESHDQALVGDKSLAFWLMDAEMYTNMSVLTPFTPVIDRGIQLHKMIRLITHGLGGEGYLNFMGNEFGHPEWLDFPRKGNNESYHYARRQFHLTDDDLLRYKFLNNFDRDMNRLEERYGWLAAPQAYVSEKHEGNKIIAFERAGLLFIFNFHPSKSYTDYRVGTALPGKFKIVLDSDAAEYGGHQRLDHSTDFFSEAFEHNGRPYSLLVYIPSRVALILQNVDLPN
UniProt P01344, sequence (P01344 whole entry, looked up): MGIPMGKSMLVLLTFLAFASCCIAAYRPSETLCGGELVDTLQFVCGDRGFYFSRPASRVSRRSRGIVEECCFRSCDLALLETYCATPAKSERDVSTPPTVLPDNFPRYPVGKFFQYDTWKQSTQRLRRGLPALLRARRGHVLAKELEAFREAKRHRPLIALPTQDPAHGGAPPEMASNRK
UniProt Q9UK97, sequence (Q9UK97 whole entry, looked up): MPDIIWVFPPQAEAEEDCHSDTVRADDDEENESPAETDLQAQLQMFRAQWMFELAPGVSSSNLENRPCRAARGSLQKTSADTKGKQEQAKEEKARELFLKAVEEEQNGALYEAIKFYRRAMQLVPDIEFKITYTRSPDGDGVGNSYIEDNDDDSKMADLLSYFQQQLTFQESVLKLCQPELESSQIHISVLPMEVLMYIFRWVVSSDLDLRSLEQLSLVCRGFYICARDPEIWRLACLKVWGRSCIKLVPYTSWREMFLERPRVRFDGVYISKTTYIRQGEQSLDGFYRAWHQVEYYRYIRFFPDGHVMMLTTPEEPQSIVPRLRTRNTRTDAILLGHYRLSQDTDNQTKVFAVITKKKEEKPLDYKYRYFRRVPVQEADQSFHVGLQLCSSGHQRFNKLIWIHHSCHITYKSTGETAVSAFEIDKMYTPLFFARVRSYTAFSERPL

| Target | log2 fold change [1] | log2 fold change [2] | log2 fold change [3] | log2 fold change [4] | log2 fold change [5] | log2 fold change [6] | log2 fold change [7] | log2 fold change [8] | log2 fold change [9] | log2 fold change [10] | log2 fold change [11] | log2 fold change [12] | log2 fold change [13] | log2 fold change [14] | log2 fold change [15] | log2 fold change [16] | log2 fold change [17] | log2 fold change [18] | log2 fold change [19] | log2 fold change [20] |
| --- | --- | --- | --- | --- | --- | --- | --- | --- | --- | --- | --- | --- | --- | --- | --- | --- | --- | --- | --- | --- |
| HDAC10 (UniProt Q969S8) | -0.04 | 0.011 | 0.458 | 0.108 | 0.067 | 0.024 | -0.02 | 0.024 | -0.137 | -0.022 | -0.157 | -0.264 | 0.049 | 0.168 | 0.065 | 0.044 | 0.084 | – | – | – |
| FIZ1 (UniProt Q96SL8) | 0.149 | 0.141 | – | – | 0.06 | -0.012 | -0.095 | 0.069 | 0.108 | 0.048 | – | 0.117 | – | 0.001 | -0.108 | – | 0.016 | 0 | -0.081 | 0.078 |
| FBXO9 (UniProt Q9UK97) | -0.024 | -0.018 | -0.003 | 0.141 | 0.052 | 0.055 | -0.014 | 0.152 | -0.037 | -0.027 | – | 0.466 (active) | -0.169 | 0.007 | 0.077 | 0.012 | 0.036 | – | 0.124 | – |
| HSPA8 (UniProt E9PN89) | – | 0.281 | -0.018 | -0.057 | 0.044 | 0.101 | – | 0.023 | -0.036 | -0.036 | 0.113 | 0.042 | 0.191 | 0.035 | 0.126 | -0.426 | 0.134 | 0.105 | -0.312 | 0.126 |
| GREB1 (UniProt Q4ZG55) | – | 0.123 | 0.264 | -0.113 | -0.008 | – | – | – | -0.112 | 0.07 | -0.023 | – | – | – | – | – | – | -0.175 | 0.448 | 0.074 |
| IGF2 isoform 3 (UniProt P01344) | 0.148 | – | – | -0.033 | 0.007 | – | -0.105 | – | 0.006 | – | – | – | – | – | – | – | – | – | 0.041 | – |
| H3-3A (UniProt P84243) | -0.094 | -0.063 | 0.203 | 0.002 | 0 | 0.031 | 0.189 | 0.034 | 0.102 | 0.009 | – | 0.098 | 0.179 | 0.035 | -0.062 | -0.042 | – | -0.356 | – | -0.187 |
| GEMIN2 (UniProt O14893) | 0.001 | 0.009 | – | – | -0.041 | 0.136 | 0.013 | 0.151 | 0.072 | -0.093 | 0.034 | -0.017 | -0.045 | 0.032 | -0.029 | 0.034 | 0.016 | 0.067 | -0.099 | 0.132 |
| GBE1 (UniProt Q04446) | -0.252 | -0.084 | 0.055 | -0.027 | -0.195 | -0.132 | 0.076 | 0.062 | -0.034 | 0.045 | 0.002 | 0.019 | -0.168 | – | -0.102 | -0.022 | – | – | 0.048 | – |
| HNRNPK isoform 3 (UniProt P61978) | 0.04 | – | 0.034 | -0.05 | 0.096 | 0.032 | -0.035 | -0.041 | -0.028 | – | – | -0.063 | – | -0.066 | 0.005 | – | 0.057 | 0.059 | -0.025 | 0.077 |
